Laboratory results: PubChem BioAssay (Tox21)
Records with an inconclusive call do not appear. Active and inactive are the calls of the source. Unless noted, calls follow the shape of the full dose curve.

Key:
[1] = Nuclear factor erythroid 2-related factor 2/antioxidant responsive element (Nrf2/ARE) small molecule agonists: qHTS cell viability counter screen in human keratinocytes (AID 1919968; active = well fitted curve in the direction sought with a large enough effect in the repeat runs; an effect the other way counts as inactive or inconclusive; also: nearly all actives have a fitted effect of over 55% in size; also: potency is read from the fitted curve at half-maximal effect)
Summary of the method: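 Cytotoxicity was multiplexed with the Nrf2/ARE luciferase assay in the same wells. Stably transfected HaCaT keratinocytes were treated with test compounds for 23 h at 37 C. Cell viability was then measured by CellTiter-Fluor fluorescence.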

[2] = Nuclear factor erythroid 2-related factor 2/antioxidant responsive element (Nrf2/ARE) small molecule agonists: luciferase reporter gene qHTS assay in human keratinocytes (AID 1919969); also: nearly all actives have a fitted effect of over 35% in size; also: potency is read from the fitted curve at half-maximal effect
[3] = target: Gonadotropin-releasing hormone receptor (Homo sapiens) (UniProt P30968); test: Human gonadotropin-releasing hormone receptor (GnRHR) small molecule agonists, calcium flux assay in GnRHR-HEK293 cells (AID 1920063); also: nearly all actives have a fitted effect of over 35% in size; also: potency is read from the fitted curve at half-maximal effect
Gonadotropin-releasing hormone receptor (Homo sapiens), sequence (P30968 whole entry, looked up): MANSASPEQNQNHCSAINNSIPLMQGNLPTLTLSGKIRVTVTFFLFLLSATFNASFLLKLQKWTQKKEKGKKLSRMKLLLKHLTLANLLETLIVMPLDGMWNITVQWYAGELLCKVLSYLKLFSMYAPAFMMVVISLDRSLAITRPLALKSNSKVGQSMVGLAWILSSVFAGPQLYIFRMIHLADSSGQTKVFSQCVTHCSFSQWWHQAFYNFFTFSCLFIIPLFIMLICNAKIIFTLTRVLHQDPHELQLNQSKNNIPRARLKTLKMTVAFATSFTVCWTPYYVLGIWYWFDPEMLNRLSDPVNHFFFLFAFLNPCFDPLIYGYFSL
Summary of the method: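 Agonist activity was measured as intracellular calcium flux in HEK293 cells engineered to stably express human GnRHR. After dye loading for 1 hour at 37 C, compounds in DMSO were added and fluorescence was followed for 3 minutes.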

[4] = target: KiSS-1 receptor (Homo sapiens) (UniProt Q969F8); test: Human kisspeptin (KISS1R) small molecule agonists, calcium flux assay in KISS1R-HEK293 cells (AID 1920064; active = well fitted curve in the direction sought with a large enough effect in the repeat runs; an effect the other way counts as inactive or inconclusive)
KiSS-1 receptor (Homo sapiens), sequence (Q969F8 whole entry, looked up): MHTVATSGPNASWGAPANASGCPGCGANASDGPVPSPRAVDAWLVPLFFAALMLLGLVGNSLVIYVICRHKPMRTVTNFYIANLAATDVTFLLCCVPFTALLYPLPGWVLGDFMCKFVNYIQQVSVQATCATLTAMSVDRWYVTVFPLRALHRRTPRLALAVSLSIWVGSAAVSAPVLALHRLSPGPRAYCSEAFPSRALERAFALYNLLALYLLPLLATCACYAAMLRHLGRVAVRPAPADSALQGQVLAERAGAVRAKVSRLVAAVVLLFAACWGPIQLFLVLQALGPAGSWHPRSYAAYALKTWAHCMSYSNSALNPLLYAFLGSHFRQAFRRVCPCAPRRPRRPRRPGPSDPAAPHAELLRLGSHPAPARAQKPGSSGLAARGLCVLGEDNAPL
Summary of the method: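 Agonist activity is monitored as intracellular calcium rise in engineered HEK293 cells carrying human KISS1R. Cells are dye-loaded for 1 h at 37 C before compound addition, and fluorescence is recorded for 3 min.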

[5] = G protein-coupled receptor (GPCR) small molecule agonists, calcium flux assay: HEK293 wild type cell line counter screen (AID 1920065)
Summary of the method: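 Seed cells, incubate 18 h (37 C, 5% CO2); add calcium dye, 1 h at 37 C; pin-transfer compounds, ATP control or DMSO; read fluorescence 480/540 nm each second for 3 min.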

[6] = p53 small molecule agonists, cell-based qHTS assay with rat liver microsomes (AID 1963578)
Summary of the method: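 Read-out is beta-lactamase reporter fluorescence (LiveBLAzer, 2 h, room temperature, dark) in p53RE-bla cells treated 16 h at 37 C with compound, rat liver microsomes and NADPH, both 0.5 mg/mL final.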

[7] = p53 small molecule agonists, cell-based qHTS assay with human liver microsomes: qHTS cell viability counter screen (AID 1963579); also: nearly all actives have a fitted effect of over 45% in size; also: potency is read from the fitted curve at half-maximal effect
Summary of the method: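 Cells carrying the p53 response-element beta-lactamase reporter are treated for 16 h at 37 C with test compounds in the presence of human liver microsomes and NADPH (both 0.5 mg/mL final); ATP-based CellTiter-Glo luminescence then reports viability.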

[8] = p53 small molecule agonists, cell-based qHTS assay: qHTS cell viability counter screen (AID 1963581); also: nearly all actives have a fitted effect of over 45% in size
Summary of the method: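 Viability was counter-screened in parallel with the p53 agonist reporter by measuring intracellular ATP luminescence in the same HCT-116 p53RE-bla wells after 16 h compound treatment at 37 C.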

[9] = p53 small molecule agonists, cell-based qHTS assay (AID 1963582; active = well fitted activation curve with a large enough effect in the signal ratio in the repeat runs, not every such curve was filed as active; the % refers to the signal ratio)
Summary of the method: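 Cells carrying a p53-responsive bla reporter are treated with test compounds for 16 h at 37 C; beta-lactamase activity is then detected with LiveBLAzer B/G FRET substrate after 2 h at room temperature.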

[10] = target: 5-hydroxytryptamine receptor 2A (Homo sapiens) (UniProt P28223); test: 5-hydroxytryptamine receptor 2A (HTR2A) small molecule antagonists, cell-based qHTS assay (AID 1963586); also: nearly all actives have a fitted effect of over 45% in size; also: potency is read from the fitted curve at half-maximal effect
5-hydroxytryptamine receptor 2A (Homo sapiens), sequence (P28223 whole entry, looked up): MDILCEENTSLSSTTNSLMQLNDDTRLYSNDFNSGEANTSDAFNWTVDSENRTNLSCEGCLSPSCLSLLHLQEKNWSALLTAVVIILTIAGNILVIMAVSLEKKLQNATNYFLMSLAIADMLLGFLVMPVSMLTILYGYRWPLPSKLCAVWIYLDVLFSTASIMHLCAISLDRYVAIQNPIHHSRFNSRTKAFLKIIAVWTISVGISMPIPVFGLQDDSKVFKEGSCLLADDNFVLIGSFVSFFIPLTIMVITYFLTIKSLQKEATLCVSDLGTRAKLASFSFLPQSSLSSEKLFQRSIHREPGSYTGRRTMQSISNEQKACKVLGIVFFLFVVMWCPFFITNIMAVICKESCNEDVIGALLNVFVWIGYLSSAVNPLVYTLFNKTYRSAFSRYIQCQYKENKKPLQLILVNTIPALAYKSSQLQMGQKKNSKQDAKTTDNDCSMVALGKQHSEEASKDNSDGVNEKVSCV
Summary of the method: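 CHO cells stably expressing human HTR2A were plated for 18 h at 37 C, then loaded with calcium dye for 1 h. Compounds were preincubated 5 min at room temperature before DOI (4 nM solution) was added. Kinetic fluorescence was read for 3 min.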

[11] = target: 5-hydroxytryptamine receptor 2A (Homo sapiens) (UniProt P28223); test: 5-hydroxytryptamine receptor 2A (HTR2A) small molecule agonists, cell-based qHTS assay (AID 1963587); also: nearly all actives have a fitted effect of over 30% in size
Summary of the method: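 HTR2A-CHO cells, plated 18 h at 37 C/5% CO2, dye-loaded 1 h at 37 C; compounds in DMSO added by pin tool (agonist mode). Intracellular calcium flux read as kinetic fluorescence on FDSS over 2 min at 1 s intervals.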

[12] = target: Muscarinic acetylcholine receptor M1 (Homo sapiens) (UniProt P11229); test: Cholinergic receptor muscarinic 1 (CHRM1) small molecule antagonists, cell-based qHTS assay (AID 1963588); also: nearly all actives have a fitted effect of over 40% in size
Muscarinic acetylcholine receptor M1 (Homo sapiens), sequence (P11229 whole entry, looked up): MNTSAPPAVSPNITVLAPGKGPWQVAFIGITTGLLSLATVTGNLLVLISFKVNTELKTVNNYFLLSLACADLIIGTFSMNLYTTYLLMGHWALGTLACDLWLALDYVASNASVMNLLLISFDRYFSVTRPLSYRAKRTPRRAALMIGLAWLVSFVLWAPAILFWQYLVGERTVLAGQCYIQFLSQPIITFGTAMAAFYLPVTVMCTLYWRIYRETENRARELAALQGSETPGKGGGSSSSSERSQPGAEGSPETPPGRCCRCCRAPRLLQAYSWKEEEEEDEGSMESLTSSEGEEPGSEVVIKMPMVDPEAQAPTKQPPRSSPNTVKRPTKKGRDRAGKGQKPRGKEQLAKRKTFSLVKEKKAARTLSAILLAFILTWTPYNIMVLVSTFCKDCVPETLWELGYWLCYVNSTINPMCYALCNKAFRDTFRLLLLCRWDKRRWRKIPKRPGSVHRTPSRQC
Summary of the method: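 Compounds were tested at 15 concentrations in three independent runs. Dye-loaded CHRM1-CHO cells were exposed 5 min at room temperature before stimulation by acetylcholine added at 50nM. Intracellular calcium was read kinetically on FDSS for 3 min.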

[13] = target: Muscarinic acetylcholine receptor M1 (Homo sapiens) (UniProt P11229); test: Cholinergic receptor muscarinic 1 (CHRM1) small molecule agonists, cell-based qHTS assay (AID 1963589); also: nearly all actives have a fitted effect of over 35% in size
Summary of the method: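 Cells were plated and incubated 18 h at 37 C/5% CO2, loaded with calcium dye for 1 h at 37 C, then treated with compounds in DMSO. Fluorescence was recorded kinetically at 1 sec intervals.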

[14] = cAMP Responsive Elements (CRE) small molecule agonists, cell-based qHTS assay (AID 1963590)
Summary of the method: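 Cells carrying a CRE-driven beta-lactamase reporter (HEK 293T) are seeded, incubated overnight (18 h), and treated with test compounds for 3 h at 37 C; reporter activity is then detected with a FRET substrate after 2 h at room temperature.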

[15] = cAMP Responsive Elements (CRE) small molecule antagonists, cell-based qHTS assay (AID 1963591; active = well fitted inhibition curve with a large enough effect in the signal ratio in the repeat runs, not every such curve was filed as active; the % refers to the signal ratio)
Summary of the method: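 Cells (CRE-bla HEK 293T, DMEM with 10% dialyzed FBS and 25 mM HEPES) are seeded and incubated 18 h. Compounds are added with NKH477 agonist at 0.25 uM final for 3 h, then FRET substrate for 2 h.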

[16] = target: Beta-2 adrenergic receptor (Homo sapiens) (UniProt P07550); test: Adrenergic beta2 receptor (ADRB2) small molecule antagonists, cell-based qHTS assay (AID 1963592); also: nearly all actives have a fitted effect of over 50% in size; also: potency is read from the fitted curve at half-maximal effect; as to activity change, negative = inhibition: series mostly up to about 92 µM
Beta-2 adrenergic receptor (Homo sapiens), sequence (P07550 whole entry, looked up): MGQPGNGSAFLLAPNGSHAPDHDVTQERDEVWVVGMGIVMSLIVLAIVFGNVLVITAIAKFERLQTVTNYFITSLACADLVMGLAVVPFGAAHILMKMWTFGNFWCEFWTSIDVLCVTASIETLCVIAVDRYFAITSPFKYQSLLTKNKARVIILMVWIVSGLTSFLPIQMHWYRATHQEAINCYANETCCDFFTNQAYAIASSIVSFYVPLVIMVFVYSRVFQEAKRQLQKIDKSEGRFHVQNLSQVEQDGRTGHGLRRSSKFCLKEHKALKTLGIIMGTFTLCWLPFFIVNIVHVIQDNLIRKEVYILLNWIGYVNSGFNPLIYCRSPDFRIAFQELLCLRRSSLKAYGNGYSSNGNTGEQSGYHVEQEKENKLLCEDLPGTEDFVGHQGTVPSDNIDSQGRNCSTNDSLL
Summary of the method: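 Assay format: CHO-ADRB2 cells, 18-20hr seeding at 37C/5% CO2, then compound plus 1nM isoproterenol agonist mix for 0.5hr RT. Homogeneous time-resolved fluorescence cAMP detection after 1hr, expressed as 665/615 nm ratio.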

[17] = target: Beta-2 adrenergic receptor (Homo sapiens) (UniProt P07550); test: Adrenergic beta2 receptor (ADRB2) small molecule agonists, cell-based qHTS assay (AID 1963593);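 also: CHO cells stably overexpressing human ADRB2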
Summary of the method: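 CHO cells stably over-expressing ADRB2 were plated overnight at 37C, then dosed with compounds plus a stimulation mix containing 100uM IBMX and 25uM Ro-20-1724 for 0.5hr at room temperature. cAMP was measured by HTRF competition, 1hr.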

[18] = target: D(2) dopamine receptor (Homo sapiens) (UniProt P14416); test: Dopamine D2 receptor (DRD2) small molecule antagonists, cell-based qHTS assay (AID 1963595; active = well fitted inhibition curve with a large enough effect in the signal ratio in the repeat runs, with a control signal flat; the % refers to the signal ratio; also: potency is read from the fitted curve at half-maximal effect)
D(2) dopamine receptor (Homo sapiens), sequence (P14416 whole entry, looked up): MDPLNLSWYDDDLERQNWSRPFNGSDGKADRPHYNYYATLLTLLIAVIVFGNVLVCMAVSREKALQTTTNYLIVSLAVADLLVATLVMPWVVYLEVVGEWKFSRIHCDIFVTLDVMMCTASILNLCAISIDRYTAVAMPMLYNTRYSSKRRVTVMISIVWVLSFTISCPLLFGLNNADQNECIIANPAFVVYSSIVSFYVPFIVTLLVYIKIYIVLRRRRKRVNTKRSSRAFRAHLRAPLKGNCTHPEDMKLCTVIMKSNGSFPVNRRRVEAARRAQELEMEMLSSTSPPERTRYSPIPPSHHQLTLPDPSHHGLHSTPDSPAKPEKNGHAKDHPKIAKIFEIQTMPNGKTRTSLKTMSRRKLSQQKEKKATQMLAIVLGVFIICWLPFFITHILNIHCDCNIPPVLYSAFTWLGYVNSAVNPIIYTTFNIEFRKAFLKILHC
Summary of the method: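 In this cell-based antagonist screen, compounds act for 10 min at room temperature before a 30 min challenge with 12 nM quinpirole and 200 nM NKH477. cAMP is quantified by HTRF competition in DRD2-HEK293 cells containing 0.1 mM Ro20-1724.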

[19] = p53 small molecule agonists, cell-based qHTS assay with rat liver microsomes: qHTS cell viability counter screen (AID 1963580); also: nearly all actives have a fitted effect of over 45% in size
Summary of the method: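 Luminescent ATP readout (CellTiter-Glo, 30 min at room temperature) reports viability of p53RE-bla HCT-116 cells after 16 h at 37 C with test compounds under metabolic activation by rat liver microsomes and NADPH at 0.5 mg/mL final each.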

[20] = target: D(2) dopamine receptor (Homo sapiens) (UniProt P14416); test: Dopamine D2 receptor (DRD2) small molecule agonists, cell-based qHTS assay (AID 1963594); also: nearly all actives have a fitted effect of over 35% in size
Summary of the method: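 HEK293 cells stably expressing DRD2 were cultured 24 h at 37 C, then given Ro20-1724 (0.1 mM final) and compounds for 10 min at room temperature. NKH477 (200nM) was then added for 30 min. cAMP was read by HTRF.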
% is scaled to controls: 0 for no effect and ±100 for the full control effect.

CCc1ccc(CC)cc1
inactive: Potency [1] | Potency [2] | Potency [3] | outcome [4] | outcome [5] | Potency [6] | Potency [7] | Potency [8] | Potency [9] | Potency [10] | Potency [11] | Potency [12] | Potency [13] | Potency [14] | Potency [15] | Potency [16] | Potency [17] | Potency [18]

OC[C@H]1O[C@@H](O[C@@H]2[C@@H](CO)O[C@](O)(CO)[C@H]2O)[C@H](O)[C@@H](O)[C@H]1O
inactive: Potency [1] | Potency [2] | Potency [3] | outcome [4] | outcome [5] | Potency [7] | Potency [19] | Potency [8] | Potency [9] | Potency [11] | Potency [13] | Potency [14] | Potency [15] | Potency [16] | Potency [17] | Potency [20] | Potency [18]

CCOc1nc2cccc(C(=O)O)c2n1Cc1ccc(-c2ccccc2-c2nn[nH]n2)cc1
inactive: Potency [1] | Potency [2] | Potency [3] | outcome [4] | outcome [5] | Potency [6] | Potency [19] | Potency [9] | Potency [14] | Potency [15] | Potency [16] | Potency [17] | Potency [20] | Potency [18]

Nc1nc(-c2ccccc2)c(Br)c(=O)[nH]1
inactive: Potency [1] | Potency [2] | Potency [3] | outcome [4] | outcome [5] | Potency [6] | Potency [9] | Potency [10] | Potency [11] | Potency [12] | Potency [13] | Potency [14] | Potency [16] | Potency [17] | Potency [20] | Potency [18]

ICCc1ccccc1
inactive: Potency [1] | Potency [3] | outcome [4] | outcome [5] | Potency [6] | Potency [19] | Potency [10] | Potency [11] | Potency [13] | Potency [14] | Potency [16] | Potency [20] | Potency [18]
active: Potency [2] 67.2 µM | Potency [7] 28.3 µM

S=C(SSSSSSC(=S)N1CCCCC1)N1CCCCC1
inactive: activity, positive = activation [2] -39.1% [at 19 µM] | activity change [3] 9.84% [at 11.8 µM, active compounds read high] | activation [4] 1.75% [at 15.8 µM] | activation [5] 0.115% [at 11.8 µM] | activation [6] -7.65% [at 13.6 µM] | activity change, negative = cytotoxicity [19] -21.4% [at 13.5 µM] | activity change, negative = cytotoxicity [8] 9.63% [at 13.5 µM] | activation [9] -6.37% [at 13.5 µM] | activity, negative = inhibition [10] -4.42% [at 12.7 µM] | activation [11] 13.8% [at 15.9 µM] | activity, negative = inhibition [12] -12.9% [at 12.6 µM] | activation [13] 2.41% [at 15.8 µM] | activation [14] -0.287% [at 19 µM] | activity change, negative = inhibition [15] -25.4% [at 18.9 µM] | activity change, negative = inhibition [16] 8.1% [at 19 µM] | activity change, negative = inhibition [18] 1.15% [at 18.9 µM]
active: Potency [1] 0.134 µM

On1nnc2ccccc21
inactive: Potency [1] | Potency [2] | Potency [3] | outcome [4] | outcome [5] | Potency [6] | Potency [7] | Potency [19] | Potency [8] | Potency [10] | Potency [11] | Potency [12] | Potency [13] | Potency [15] | Potency [16] | Potency [20] | Potency [18]

CN(C)CCCSc1ccccc1NC(=O)/C=C/c1ccccc1
inactive: Potency [1] | Potency [2] | Potency [3] | outcome [4] | outcome [5] | Potency [7] | Potency [19] | Potency [8] | Potency [9] | Potency [12] | Potency [13] | Potency [14] | Potency [16] | Potency [17] | Potency [20]

CC(C)C/C=C(\C=O)c1ccccc1
inactive: Potency [1] | Potency [2] | Potency [3] | outcome [4] | outcome [5] | Potency [6] | Potency [19] | Potency [9] | Potency [11] | Potency [12] | Potency [13] | Potency [14] | Potency [15] | Potency [16] | Potency [20] | Potency [18]

[O]=[Bi]
inactive: activity change, negative = cytotoxicity [1] 4.16% [at 8.39 µM] | activity, positive = activation [2] 29.8% [at 8.39 µM] | activity change [3] 0.29% [at 5.22 µM, active compounds read high] | activation [4] 0.437% [at 6.97 µM] | activation [5] 0.259% [at 5.23 µM] | activation [6] 0.191% [at 5.99 µM] | activity change, negative = cytotoxicity [7] -5.49% [at 5.99 µM] | activation [9] 6.59% [at 5.99 µM] | activity, negative = inhibition [10] 2.38% [at 5.62 µM] | activation [11] 0.438% [at 7.02 µM] | activity, negative = inhibition [12] 3.36% [at 5.58 µM] | activation [14] -0.129% [at 8.39 µM] | activity change, negative = inhibition [15] -10.4% [at 8.39 µM] | activity change, negative = inhibition [16] 6.45% [at 8.39 µM] | activation [17] 3.98% [at 8.39 µM] | activation [20] 0.151% [at 8.39 µM] | activity change, negative = inhibition [18] -14.1% [at 8.38 µM]

O=C=Nc1cccc(C(F)(F)F)c1
inactive: Potency [1] | Potency [2] | Potency [3] | outcome [4] | outcome [5] | Potency [6] | Potency [7] | Potency [19] | Potency [8] | Potency [11] | Potency [12] | Potency [13] | Potency [15] | Potency [16] | Potency [20] | Potency [18]

CC(C)(Oc1ccc(Cl)cc1)C(=O)OCCCOC(=O)C(C)(C)Oc1ccc(Cl)cc1
inactive: Potency [1] | Potency [2] | Potency [3] | outcome [4] | outcome [5] | Potency [6] | Potency [19] | Potency [8] | Potency [9] | Potency [10] | Potency [12] | Potency [13] | Potency [14] | Potency [16] | Potency [20]

COc1ccccc1NC(=O)c1cc2ccccc2cc1O
inactive: Potency [1] | Potency [3] | outcome [4] | outcome [5] | Potency [6] | Potency [7] | Potency [8] | Potency [11] | Potency [12] | Potency [13] | Potency [20] | Potency [18]
active: Potency [2] 61.1 µM | Potency [10] 21.1 µM | Potency [16] 54.5 µM

CC(C)(C)NCC(O)c1cc(O)cc(O)c1 (centres undefined)
active: Potency [3] 0.268 µM | Potency [18] 10.6 µM
inactive: Potency [1] | Potency [2] | outcome [4] | outcome [5] | Potency [6] | Potency [19] | Potency [8] | Potency [15] | Potency [20]
